Assay outcomes as filed in PubChem BioAssay.
Rows were chosen to be rich in hits. Some 3.1% of all compounds tested hit in one or more screens of this group.
uPA generation: cell surface uPA generation inhibition; cell surface uPA generation assay, qHTS; Potency, µM (top dose mostly 38.3 µM), without a hit: at the highest dose activity change, negative = inhibition, most hits filed as inhibitors; 330,000 compounds, 0.31% hits; AID 540303; active means well fitted inhibition curve with a large enough effect; inconclusive means small, poorly fitted or top-dose-only effect; inactive means no such curve, though single readings can be large or run the other way; tested in mouse RAW 264.7 cells; further: potency means the concentration at half of the fitted maximal effect; on the % scale 0 is the no-effect control and ±100 the full control effect; nearly all actives have a fitted effect of over 55% in size
D3 antag: D3 dopamine receptor (human) antagonism. D3R cells, DiscoveRx beta-arrestin luminescence, antagonist mode; active compounds read low. 360,000 compounds, 2.5% hits. max response, negative = inhibition, %. P35462; in the data active means max response below about -50%; inconclusive means no clear call, values can overlap the other calls; further: on the % scale 0 is the no-effect control and ±100 the full control effect
Target sequence (P35462 whole entry, looked up): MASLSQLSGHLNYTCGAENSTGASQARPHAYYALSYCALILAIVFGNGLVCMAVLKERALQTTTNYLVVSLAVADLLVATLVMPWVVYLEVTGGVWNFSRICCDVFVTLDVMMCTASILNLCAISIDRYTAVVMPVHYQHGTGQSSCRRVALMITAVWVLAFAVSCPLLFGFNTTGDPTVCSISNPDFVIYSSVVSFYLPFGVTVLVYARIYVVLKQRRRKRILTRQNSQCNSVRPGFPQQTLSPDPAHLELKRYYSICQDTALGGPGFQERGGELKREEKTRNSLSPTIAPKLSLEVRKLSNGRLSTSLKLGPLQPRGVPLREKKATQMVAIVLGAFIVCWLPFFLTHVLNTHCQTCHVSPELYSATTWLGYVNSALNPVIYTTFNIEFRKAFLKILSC
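Cells plated overnight at 1500 cells/well, then exposed to library compounds with dopamine controls for 90 minutes at 37 degrees C. DiscoveRx reagent added for 30–60 minutes at room temperature; luminescence read, quantitative HTS format.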
DRD3 agonist: agonists of human D3 dopamine receptor. P35462. D3R DiscoveRx beta-arrestin cells, luminescence, 90 min. max activation, %. 410,000 compounds, 0.58% hits; in the data active means max activation above about 30%; further: 0% is about no effect
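Agonist mode: compounds and dopamine controls were applied to plated cells for 90 min at 37 degrees C after an overnight attachment at 1500 cells/well. Luminescent read-out followed 30 - 60 minutes at room temperature with DiscoveRx detection reagent.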
RGS4 inh: inhibitors of human regulator of G protein signaling 4; P49798; Transcreener GDP fluorescence polarization, RGS4-accelerated GTP hydrolysis; Potency, µM (series often up to 114 µM), for inactives: at the top dose activity change, negative = inhibition, most hits filed as inhibitors; 390,000 compounds, 0.039% hits; AID 504845; active means well fitted inhibition curve with a large enough effect; inconclusive means small, poorly fitted or top-dose-only effect; inactive means no such curve, though single readings can be large or run the other way; further: potency means the concentration at half of the fitted maximal effect; on the % scale 0 is the no-effect control and ±100 the full control effect; nearly all actives have a fitted effect of over 75% in size
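MLSMR compounds (23 nl, pin-transferred) preincubated 10 min at room temperature with a 500nM (2x) first reagent, then RGS4 at 900nM (2x) plus Transcreener GDP mix added; fluorescence polarization (620/688 nm) read before and after 90 min at 30 °C.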
* = called active by the depositor; ? = inconclusive; nt = no result given; [ ] = another dose, or the depositor's remark.

SMILES	uPA generation	D3 antag	DRD3 agonist	RGS4 inh
COc1ccc(S(=O)(=O)N2CCOCC2)cc1NC(=O)c1ccc2c(c1)OCO2	23.4%	-11.0	53.5*	19.9%
COC(=O)c1ccc(CSc2nc3c(cnn3-c3ccc(C)cc3)c(=O)[nH]2)o1	3.8%	19.5	35.2*	10.3%
O=C(Nc1ccc(CN2CCCCC2)cc1)Nc1ccc(Br)cc1Cl	-1.5%	-79.4*	-28.5	0.8%
CN1CCN(CCCNC(=O)c2ccc(CSCc3cccc(Cl)c3)o2)CC1	-9.7%	6.2	-9.9	-10.0%
CCc1nn(C(CC)C(=O)NCc2ccc(F)cc2)c(=O)c2cc3occc3n12 (configuration not stated)	nt	nt	6.4	10.2%
COc1ccccc1CN=C1NC(=O)C(CC(=O)Nc2ccc(C(C)=O)cc2)S1 (configuration not stated)	5.0%	-2.9	52.6*	15.2%
CCCCN(CC)CCNC(=O)c1cc2c(-c3ccccc3F)nn(C)c2s1	?	-61.2*	-15.0	41.1%
C/C=C/c1cnc2c(c1)C(=O)N([C@@H](C)CO)C[C@H](C)[C@@H](CN(C)S(=O)(=O)c1ccc(C)cc1)O2	nt	-29.8	-6.3	nt
OC(c1ccccc1)(c1ccccc1)C1CCN(CCCOc2ccccc2Cl)CC1	nt	-79.7*	-14.8	nt
CC(=O)/C=C1\C(=O)N(C)c2ccccc21	nt	nt	nt	18.9µM*
COc1ccccc1CN1CCN(S(=O)(=O)c2ccccc2)CC1	1.8%	-67.5*	-3.4	-11.2%[56.9 µM]
COc1ccc(CNCC2COc3ccccc3O2)cc1 (configuration not stated)	-3.2%	-100.5*	4.1	-12.4%
O=C1c2ccccc2S(=O)(=O)N1Cc1cc(=O)n2ccsc2n1	-4.2%	-75.5*	-4.6	35.8%
COc1ccccc1C(NC(C)=O)c1cc(Cl)c2cccnc2c1O (configuration not stated)	-6.3%	-54.3*	3.3	3.0%
Cc1coc2c(C)c3oc(=O)c(CCC(=O)NCCCn4ccnc4)c(C)c3cc12	0.1%	-69.3*	-48.5	-7.5%
COc1cccc(C(=O)Nc2ccc3c(cc2=O)[C@@H](NC(C)=O)CCc2cc(OC)c(OC)c(OC)c2-3)c1	10µM*	52.9	12.2	0.0%
O=C(O)c1ccc(Sc2nnc(-c3cccc(Br)c3)o2)c([N+](=O)[O-])c1	-13.2%	-66.0*	-1.5	-33.9%
c1csc(-c2csc3ncnc(NCCCN4CCOCC4)c23)c1	nt	-55.9*	-17.4	-15.3%
COc1ccc(N2CCN(C(=O)c3ccc(CS(=O)c4cccc(Cl)c4)o3)CC2)cc1 (configuration not stated)	nt	0.0	1.4	nt
CN(C)S(=O)(=O)c1ccc(-c2csc(N/N=C/c3ccco3)n2)cc1	-5.7%	50.1	-0.9	-12.0%
CC(=O)N1CCN(c2ccc(Nc3ncnc4c3oc3ccccc34)cc2)CC1	-12.0%	-63.9*	16.4	-34.6%
CCOC(=O)Cn1nc2oc(=O)c(CCN3CCN(c4ccccc4OC)CC3)c(C)c2c1C	nt	-107.5*	-7.1	nt
N#Cc1ccccc1OCC(=O)N1CCN(c2ccccc2)CC1	nt	nt	1.2	-0.7%
COc1cccc(NC(=O)N2CCC(CN3CCOCC3)CC2)c1	nt	nt	-14.4	-18.4%
COCCn1c(SCC(=O)N2CCCCC2)nc2ccccc2c1=O	nt	-26.6	-13.9	-9.6%
CN(CC(=O)Nc1ccc(Cl)cc1)C(=O)C1=COCCO1	1.3%	6.2	-6.6	-6.8%
C[N@+]12CCCC[C@@H]1CCC(=C(c1cccs1)c1cccs1)C2	nt	nt	-21.6	nt
CS(=O)(=O)Nc1ccccc1C(=O)N1CCCC1	4.6%	0.2	3.2	-50.5%
Cc1ccc(NC(=O)/C(C#N)=C/c2ccc(C)s2)c(C)c1	4.1%	13.4	7.8	6.4%
Cc1cccc(-c2noc(-c3ccc(NC4CCCC4)c([N+](=O)[O-])c3)n2)c1	nt	nt	-2.4	7.5%
